Assay results as given in PubChem BioAssay (NCATS).
Values joined by “and” are separate entries in the source; they are usually repeats but may differ in a detail not shown here. Equal values may be shown once. Results filed as inconclusive are left out. Where a call stands in place of a potency, no number is given. Active and inactive are the calls of the source. Unless noted, calls follow the shape of the dose curve; as a rule, active = well fitted curve in the direction sought with a large enough effect; inconclusive = small, poorly fitted or top-dose-only effect, or another doubt; inactive = no such curve, though single readings can be large; an effect the other way counts as inactive or inconclusive.

Assays:
[1] = molecular target: Voltage-gated inwardly rectifying potassium channel KCNH2 (Homo sapiens) (UniProt Q12809); experiment: qHTS Assay for Small Molecule Inhibitors of the Human hERG Channel Activity (AID 588834);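 also: lower thallium flux fluorescence means stronger hERG block; nearly all actives have a fitted effect of over 50% in size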; also: potency is read from the fitted curve at half-maximal effect
How it was run: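 Thallium serves as surrogate for K+ influx through BacMam-delivered hERG in U2OS cells. Compounds are added for about 10 minutes after dye loading; stimulation buffer then starts flux, monitored kinetically on FDSS.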

[2] = molecular target: Luciferin 4-monooxygenase (Photinus pyralis) (UniProt P08659); experiment: Biochemical firefly luciferase enzyme assay for NPC (AID 624030); also: nearly all actives have a fitted effect of over 70% in size; also: potency is read from the fitted curve at half-maximal effect
How it was run: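 Counter-screen for direct inhibition of the luciferase enzyme by approved-drug library compounds, run at 10 nM enzyme in 50 mM Tris acetate (final). Luminescence was read within 5 min of enzyme-buffer addition and normalized to PTC124 versus DMSO (0%).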

[3] = S16 Schwann cell viability assay (CellTiter-Glo assay) (AID 624031);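 also: cellular ATP luminescence as a viability measure; series mostly up to about 58 µM; nearly all actives have a fitted effect of over 70% in size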
How it was run: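 Luminescent ATP read-out (CellTiter-Glo) after 24 h compound exposure of native S16 rat Schwann cells at 37 °C. Signals were normalized between cell-free wells and DMSO-treated cells, set as 0% activity.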

[4] = S16 Schwann cell PMP22 intronic element firefly luciferase assay (AID 624032); also: series mostly up to about 58 µM; nearly all actives have a fitted effect of over 30% in size
How it was run: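 Rat S16 Schwann cells stably carrying a PMP22 intronic element-driven Fluc reporter were seeded overnight, then exposed to compounds for 24 h at 37 °C. Luminescence was normalized to PTC124 (positive control) and DMSO (0% activity).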

[5] = qHTS assay for small molecule antagonists of retinoid X receptor alpha signaling (AID 588546; active = well fitted inhibition curve with a large enough effect in the signal ratio, with a control signal flat, not every such curve was filed as active; the % refers to the signal ratio;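 also: cells stimulated with 9-cis-retinoic acid as agonist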); conditions: HEK293T RXRa-UAS-bla, beta-lactamase ratio, antagonist mode; measured here: W530 green channel, cytotoxicity proxy
How it was run: (§1)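 Beta-lactamase reporter inhibition, read as CCF4 fluorescence ratio (ex 405, em 460/530 nm) after 2 h at RT. HEK293T UAS-bla cells, 2500/well, were stimulated with 9-cis-RA at 500 or 100 nM final alongside test compound for 18 h at 37 C.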

[6] = molecular target: Retinoic acid receptor RXR-alpha (Homo sapiens) (UniProt P19793); experiment: as above; conditions: HEK293T RXRa-UAS-bla, beta-lactamase ratio, antagonist mode
How it was run: as §1

[7] = qHTS assay for small molecule agonists of the antioxidant response element (ARE) signaling pathway (AID 651741; active = well fitted activation curve with a large enough effect in the signal ratio; the % refers to the signal ratio)
How it was run: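 Reporter: beta-lactamase under ARE, stably in HepG2. Exposure: 16 h, 37 C, compounds delivered in DMSO by pin tool after 5 h cell preincubation. Readout: FRET substrate fluorescence after 2 h at RT.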

[8] = molecular target: Thyroid hormone receptor beta (Homo sapiens) (UniProt P10828); experiment: qHTS assay for small molecule agonists of thyroid hormone receptor beta signaling (AID 588545; calls by dose curve)
How it was run: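 Beta-lactamase reporter activity under TR response element control is measured in HEK 293 cells after 18 hrs compound exposure. Signal is ratiometric CCF4 fluorescence, 460/530 nm.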

[9] = molecular target: Thyroid hormone receptor beta (Homo sapiens) (UniProt P10828); experiment: qHTS assay for small molecule antagonists of thyroid hormone receptor beta signaling (AID 588547; active = well fitted inhibition curve with a large enough effect in the signal ratio, with a control signal flat, not every such curve was filed as active; the % refers to the signal ratio;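 also: cells stimulated with 0.4 nM T3 agonist during compound exposure; series mostly up to about 77 µM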); conditions: TR-UAS-bla HEK293, beta-lactamase ratio, antagonist mode, 18 h
How it was run: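 TR-UAS-bla GripTite HEK293 cells in 2% charcoal/dextran FBS medium were preincubated 4 h at 37 C, given compound (0.59 nM to 92 uM) plus 0.4 nM T3 (final) for 18 h, then CCF4 for 2 h at RT; Hill fit gave IC50.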

[10] = qHTS assay for small molecule activators of the p53 signaling pathway (AID 651743; active = well fitted activation curve with a large enough effect in the signal ratio, not every such curve was filed as active; the % refers to the signal ratio; also: series mostly up to about 92 µM); conditions: HCT-116 p53RE-bla, beta-lactamase FRET ratio, 16 h; activation: stronger effect = higher value
How it was run: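 Agonist-mode quantitative HTS in HCT-116 cells carrying a p53-response-element beta-lactamase reporter; 16 h compound treatment at 37 C, then FRET substrate loading for 2 h at room temperature and fluorescence read.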

[11] = molecular target: Glutaminase kidney isoform, mitochondrial (Homo sapiens) (UniProt O94925); experiment: qHTS for Inhibitors of Glutaminase (GLS): LOPAC Validation (AID 624146);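 also: glutamate product detected by oxidase and peroxidase coupled Amplex red fluorescence gain; series mostly up to about 46 µM; nearly all actives have a fitted effect of over 60% in size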
How it was run: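 Glutamate formation by hKGA was monitored fluorometrically using coupled glutamate oxidase, HRP and Amplex Red. Substrate was added as 1 mM L-glutamine solution; incubation was 30 min at RT after an initial read.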

[12] = qHTS of Trypanosoma Brucei Inhibitors: LOPAC Validation (AID 624147)
How it was run: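 Enzyme and substrate buffer are dispensed first and compound is pin-transferred. ADP at 130 uM final then starts the reaction, which runs 45 min at room temperature. Detection reagent is added for 10 min before luminescence is imaged.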

[13] = molecular target: Glucagon-like peptide 1 receptor (Homo sapiens) (UniProt P43220); experiment: qHTS of GLP-1 Receptor Agonists: LOPAC Validation (AID 624148);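 also: higher luminescence signal means agonism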
How it was run: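 HEK293 cells stably co-expressing a cAMP-responsive luciferase reporter and a hypersensitive GLP-1R were plated 12 h at 37 °C and exposed to compounds for 4-6 hr at 37 °C, 5% CO2. Luminescence was read 12 min after adding detection reagent.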

[14] = qHTS of Nrf2 Activators: LOPAC Validation (AID 624149)
How it was run: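 Luciferase signal from ARE activation, read with Steady-Glo after 30 min at room temperature. Compounds were pin-transferred onto AREc32_Fluc cells (1000/well, OPTI-MEM/5% FBS, seeded overnight) and left 24 hr at 37 deg C.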

[15] = HTS Assay for Allosteric Antagonists of the Human D2 Dopamine Receptor: Hit Validation in HTRF (AID 624455);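 also: stable D1 dopamine receptor cell line scored for blocking the D1 response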
How it was run: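 Inhibition of the D1-mediated response was measured by HTRF. Cells used were a line stably expressing the D1 dopamine receptor.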

[16] = S16 Schwann cell PMP22 intronic element beta-lactamase assay (AID 624044; calls by dose curve; also: nearly all actives have a fitted effect of over 15% in size)
How it was run: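 Beta-lactamase reporter under a PMP22 intronic regulatory element in stable S16 rat Schwann cells; 24 h compound exposure. 460 nm blue signal normalized between DMSO (0%) and potassium clavulanate, with 535 nm FRET tracking viability; curves classed by r2 and response.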

Chain of Glutaminase kidney isoform, mitochondrial (Homo sapiens) (O94925 whole entry, looked up, canonical isoform): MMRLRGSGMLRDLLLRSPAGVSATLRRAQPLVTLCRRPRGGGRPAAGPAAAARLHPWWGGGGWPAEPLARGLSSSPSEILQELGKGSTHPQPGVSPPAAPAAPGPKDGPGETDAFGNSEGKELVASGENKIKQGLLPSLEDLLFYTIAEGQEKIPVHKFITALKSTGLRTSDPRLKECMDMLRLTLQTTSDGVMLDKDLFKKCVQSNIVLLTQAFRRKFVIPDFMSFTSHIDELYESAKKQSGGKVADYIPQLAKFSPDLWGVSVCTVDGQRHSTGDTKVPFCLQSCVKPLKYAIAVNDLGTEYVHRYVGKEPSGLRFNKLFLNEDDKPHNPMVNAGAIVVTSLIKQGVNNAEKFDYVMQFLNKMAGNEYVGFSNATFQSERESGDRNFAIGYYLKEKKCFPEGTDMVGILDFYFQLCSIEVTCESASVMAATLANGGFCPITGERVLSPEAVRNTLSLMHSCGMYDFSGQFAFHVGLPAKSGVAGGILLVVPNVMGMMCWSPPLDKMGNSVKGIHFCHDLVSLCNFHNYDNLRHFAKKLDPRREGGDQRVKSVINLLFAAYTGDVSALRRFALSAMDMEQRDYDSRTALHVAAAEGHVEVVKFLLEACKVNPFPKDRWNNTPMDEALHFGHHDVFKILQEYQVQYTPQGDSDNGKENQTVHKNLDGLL
Chain of Retinoic acid receptor RXR-alpha (Homo sapiens) (P19793 whole entry, looked up): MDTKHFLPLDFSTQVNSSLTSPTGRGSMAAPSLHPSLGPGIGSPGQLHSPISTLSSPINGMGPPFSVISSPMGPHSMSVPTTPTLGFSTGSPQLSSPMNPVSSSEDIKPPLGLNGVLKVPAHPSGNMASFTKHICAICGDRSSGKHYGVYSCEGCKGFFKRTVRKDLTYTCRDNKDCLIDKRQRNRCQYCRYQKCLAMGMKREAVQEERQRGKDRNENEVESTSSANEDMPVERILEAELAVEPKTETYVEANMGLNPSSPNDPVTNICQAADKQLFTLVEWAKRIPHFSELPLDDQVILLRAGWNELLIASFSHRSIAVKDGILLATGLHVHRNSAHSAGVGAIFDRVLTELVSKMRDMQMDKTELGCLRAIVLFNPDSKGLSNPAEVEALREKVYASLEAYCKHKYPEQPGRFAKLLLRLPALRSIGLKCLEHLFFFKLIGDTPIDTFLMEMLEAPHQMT
Chain of Voltage-gated inwardly rectifying potassium channel KCNH2 (Homo sapiens) (Q12809 whole entry, looked up): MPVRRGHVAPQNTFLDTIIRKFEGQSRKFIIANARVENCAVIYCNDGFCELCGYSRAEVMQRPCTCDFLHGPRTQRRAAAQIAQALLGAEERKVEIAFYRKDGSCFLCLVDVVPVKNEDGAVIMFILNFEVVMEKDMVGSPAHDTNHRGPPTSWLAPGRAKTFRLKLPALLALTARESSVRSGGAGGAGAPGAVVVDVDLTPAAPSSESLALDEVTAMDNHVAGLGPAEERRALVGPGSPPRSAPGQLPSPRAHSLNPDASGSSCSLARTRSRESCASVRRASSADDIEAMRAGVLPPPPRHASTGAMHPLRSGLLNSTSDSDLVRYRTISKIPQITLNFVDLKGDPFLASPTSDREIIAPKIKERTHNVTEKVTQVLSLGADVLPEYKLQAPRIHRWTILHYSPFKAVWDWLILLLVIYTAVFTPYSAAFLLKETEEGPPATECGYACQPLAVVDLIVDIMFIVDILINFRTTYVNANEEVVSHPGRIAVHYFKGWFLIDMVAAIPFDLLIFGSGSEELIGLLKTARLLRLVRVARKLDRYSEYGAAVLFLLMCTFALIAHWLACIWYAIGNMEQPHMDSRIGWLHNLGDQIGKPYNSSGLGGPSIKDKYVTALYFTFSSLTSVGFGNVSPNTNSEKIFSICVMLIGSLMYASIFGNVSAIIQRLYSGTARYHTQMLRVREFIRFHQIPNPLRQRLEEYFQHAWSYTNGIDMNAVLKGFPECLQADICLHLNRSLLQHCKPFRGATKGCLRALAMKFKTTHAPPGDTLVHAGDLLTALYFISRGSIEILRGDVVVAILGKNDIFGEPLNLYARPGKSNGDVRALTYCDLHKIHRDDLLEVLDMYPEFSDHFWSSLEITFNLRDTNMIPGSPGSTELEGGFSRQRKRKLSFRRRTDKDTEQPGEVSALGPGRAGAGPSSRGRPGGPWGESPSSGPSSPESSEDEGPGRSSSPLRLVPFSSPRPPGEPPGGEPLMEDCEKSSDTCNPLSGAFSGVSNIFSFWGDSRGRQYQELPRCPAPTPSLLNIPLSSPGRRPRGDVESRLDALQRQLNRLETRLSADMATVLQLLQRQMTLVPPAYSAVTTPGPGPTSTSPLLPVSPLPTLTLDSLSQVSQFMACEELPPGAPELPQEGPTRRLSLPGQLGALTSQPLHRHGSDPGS
Chain of Glucagon-like peptide 1 receptor (Homo sapiens) (P43220 whole entry, looked up): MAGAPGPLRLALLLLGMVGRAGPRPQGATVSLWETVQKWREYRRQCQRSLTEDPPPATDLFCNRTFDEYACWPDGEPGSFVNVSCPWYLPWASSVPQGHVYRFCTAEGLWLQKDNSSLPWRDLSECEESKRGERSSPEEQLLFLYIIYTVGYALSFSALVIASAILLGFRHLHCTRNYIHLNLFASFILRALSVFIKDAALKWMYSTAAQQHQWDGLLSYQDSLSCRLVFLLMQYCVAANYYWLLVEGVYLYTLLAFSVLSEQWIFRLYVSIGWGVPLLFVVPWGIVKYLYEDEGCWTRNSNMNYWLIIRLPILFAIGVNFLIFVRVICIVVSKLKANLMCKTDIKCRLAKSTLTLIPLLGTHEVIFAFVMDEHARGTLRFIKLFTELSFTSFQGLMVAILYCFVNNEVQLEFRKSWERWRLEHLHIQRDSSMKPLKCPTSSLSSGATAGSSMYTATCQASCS
Chain of Thyroid hormone receptor beta (Homo sapiens) (P10828 whole entry, looked up): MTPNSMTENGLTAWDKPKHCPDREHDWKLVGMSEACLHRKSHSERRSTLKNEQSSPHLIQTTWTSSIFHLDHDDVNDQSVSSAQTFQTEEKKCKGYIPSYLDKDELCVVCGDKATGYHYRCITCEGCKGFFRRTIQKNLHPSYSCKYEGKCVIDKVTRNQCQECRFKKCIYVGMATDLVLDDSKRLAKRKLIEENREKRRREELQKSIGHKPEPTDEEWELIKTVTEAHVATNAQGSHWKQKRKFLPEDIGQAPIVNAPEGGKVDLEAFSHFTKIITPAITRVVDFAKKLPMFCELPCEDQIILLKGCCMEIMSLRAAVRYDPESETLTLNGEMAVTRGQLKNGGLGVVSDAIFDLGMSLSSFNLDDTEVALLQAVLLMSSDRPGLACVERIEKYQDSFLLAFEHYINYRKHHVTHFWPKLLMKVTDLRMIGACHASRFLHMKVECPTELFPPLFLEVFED
Chain of Luciferin 4-monooxygenase (Photinus pyralis) (P08659 whole entry, looked up): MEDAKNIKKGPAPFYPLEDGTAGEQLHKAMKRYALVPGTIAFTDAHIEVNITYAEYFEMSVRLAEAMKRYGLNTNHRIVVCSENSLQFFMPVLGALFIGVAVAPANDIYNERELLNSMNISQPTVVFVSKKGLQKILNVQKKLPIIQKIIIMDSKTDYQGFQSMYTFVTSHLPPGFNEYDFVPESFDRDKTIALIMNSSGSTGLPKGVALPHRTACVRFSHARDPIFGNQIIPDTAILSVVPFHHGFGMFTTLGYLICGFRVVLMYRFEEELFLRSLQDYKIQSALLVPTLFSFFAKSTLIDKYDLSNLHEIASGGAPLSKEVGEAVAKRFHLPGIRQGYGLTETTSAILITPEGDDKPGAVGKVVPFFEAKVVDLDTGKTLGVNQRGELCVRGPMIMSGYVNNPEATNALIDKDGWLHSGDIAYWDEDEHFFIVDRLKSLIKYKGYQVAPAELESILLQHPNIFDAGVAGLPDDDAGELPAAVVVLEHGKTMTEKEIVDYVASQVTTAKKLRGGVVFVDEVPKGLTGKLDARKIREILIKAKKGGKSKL

Nc1ccc2cc3ccc(N)cc3nc2c1
Potency [1]: 12.6 µM (active) | Potency [2]: inactive | Potency [3]: inactive | Potency [4]: inactive

Cc1ncc(CO)c(CO)c1O
max response [5]: -0.0047% | max response [6]: 7.42% (inactive) | Potency [2]: inactive | Potency [7]: inactive

C1=CC2C3C=CC(C3)C2C1 (stereo not drawn)
outcome [8]: inactive | activity change % (negative = inhibition) [9]: 2.01% (inactive) | Potency [1]: inactive | Potency [2]: inactive | Potency [7]: inactive | activation [10]: -1.4% (inactive)

Cc1ccc(O)cc1
outcome [8]: inactive | max response [5]: -4.07% | max response [6]: 9.57% (inactive) | activity change % (negative = inhibition) [9]: -4.08% (inactive) | Potency [1]: inactive | activation [10]: -3.91% (inactive)

NC(N)=NCCCCN=C(N)N
Potency [1]: inactive | Potency [2]: inactive | Potency [11]: inactive | outcome [12]: inactive | outcome [13]: inactive | outcome [14]: inactive | outcome [15]: inactive

O=C(Oc1ccccc1)c1cccc(C(=O)Oc2ccccc2)c1
outcome [8]: inactive | max response [5]: 0.814% | max response [6]: -33.4% (inactive) | activity change % (negative = inhibition) [9]: 0.996% (inactive)

Nc1cccc2c(N)cccc12
outcome [8]: inactive | max response [5]: 0.949% and -3.88% | max response [6]: -3.27% (inactive) and -4.14% (inactive) | activity change % (negative = inhibition) [9]: 0% (inactive) and 7.22% (inactive) | Potency [1]: inactive | Potency [2]: inactive | activation [10]: -3.42% (inactive) and 1.45% (inactive)

O=C(Oc1ccccc1)c1ccccc1O
outcome [8]: inactive | max response [5]: 8.83% and -6.1% | max response [6]: 0.088% (inactive) and -1.29% (inactive) | activity change % (negative = inhibition) [9]: -5.55% (inactive) and -2.84% (inactive) | Potency [2]: inactive | Potency [7]: inactive

Nc1ncnc2nc[nH]c12
Potency [1]: inactive | Potency [2]: inactive | Potency [3]: inactive | Potency [4]: inactive | Potency [16]: inactive

Brc1ccc([C@H]2CN3CCSC3=N2)cc1
Potency [1]: 11.2 µM (active) | Potency [11]: inactive | outcome [12]: inactive | outcome [13]: inactive | outcome [14]: inactive | outcome [15]: inactive

Cc1cc(O)c2c(O)c3c(O)cccc3cc2c1
Potency [2]: inactive

CC(C)N(CCC(=O)c1ccc2ccccc2c1)Cc1ccccc1
Potency [1]: 3.16 µM (active) | outcome [12]: inactive | outcome [13]: inactive | outcome [14]: inactive | outcome [15]: inactive

COc1cc(NS(=O)(=O)c2ccc(N)cc2)nc(C)n1
Potency [2]: inactive

CCCCNc1ccc(C(=O)OCCN(CC)CC)cc1
Potency [2]: inactive

C=CCOc1cc(Cl)ccc1C(=O)NCCN(CC)CC
Potency [2]: inactive

CC(=O)Nc1c(I)c(NC(C)=O)c(I)c(C(=O)O)c1I
Potency [2]: inactive

O=C(COCCOCCOCC(=O)Nc1c(I)cc(I)c(C(=O)O)c1I)Nc1c(I)cc(I)c(C(=O)O)c1I
Potency [2]: inactive

CCC1(c2cnc[nH]2)Cc2ccccc2C1
Potency [2]: inactive

C=CC[N+]1([C@H]2C[C@H]3[C@@H]4CC[C@H]5C[C@H](OC(C)=O)[C@@H](N6CCCCC6)C[C@]5(C)[C@H]4CC[C@]3(C)[C@H]2OC(=O)CC)CCCCC1
Potency [2]: inactive

O=C1OC2(c3ccccc31)c1cc(I)c(O)c(I)c1Oc1c2cc(I)c(O)c1I
Potency [2]: 14.4 µM (active)

CCOc1ccc(NS(=O)(=O)c2ccc(N)cc2)nn1
Potency [2]: inactive

O=C(O)Cc1ccccc1Oc1ccc(Cl)cc1Cl
Potency [2]: inactive

O=C1NC(c2cccc([N+](=O)[O-])c2)=CCN1c1ccccc1O
Potency [1]: inactive | outcome [12]: inactive | outcome [13]: inactive | outcome [14]: inactive | outcome [15]: inactive

CCCCCC1Nc2cc(C(F)(F)F)c(S(N)(=O)=O)cc2S(=O)(=O)N1 (stereo not drawn)
Potency [2]: inactive

OC(CCCN1CCCCC1)(c1ccccc1)c1ccccc1
Potency [2]: inactive

Oc1ccc(CCNCCCCCCNCCc2ccccc2)cc1O
Potency [2]: inactive

Cn1cnc2c(NCc3ccccc3)nc(NCCO)nc21
Potency [1]: inactive | Potency [11]: inactive | outcome [12]: inactive | outcome [13]: inactive | outcome [14]: inactive | outcome [15]: inactive

CC(=O)N(CC(O)CO)c1c(I)c(C(=O)NCCO)c(I)c(C(=O)NCC(O)CO)c1I (stereo not drawn)
Potency [2]: inactive

CN(C)CCOC1=Cc2ccccc2Sc2ccc(Cl)cc21
Potency [2]: inactive

N#C/C(=C1/SC[C@@H](c2ccc(Cl)cc2Cl)S1)n1ccnc1
Potency [2]: inactive

Nc1nnnn1-c1ccccc1
Potency [2]: inactive

CC[N+](CC)(CC)CCOC(=O)C(C1CCCC1)C1CCCC1
Potency [2]: inactive

N=C(N)c1ccc(OCCCOc2ccc(C(=N)N)cc2)cc1
Potency [2]: inactive

CCCCCC[C@@H](CCC)C(=O)O
Potency [2]: inactive

CN(C)C(=O)CNC(=O)Cc1ccccc1
Potency [2]: inactive

CN1CCC(=C2c3ccccc3CCc3cccnc32)CC1
Potency [2]: inactive

O=C(NN1CCCC1)NS(=O)(=O)c1ccc(Cl)cc1
Potency [2]: inactive

O=[N+]([O-])c1ccc(-c2nc(-c3ccc(F)cc3)c(-c3ccncc3)[nH]2)cc1
Potency [1]: 8.91 µM (active) | Potency [11]: inactive | outcome [12]: inactive | outcome [13]: inactive | outcome [14]: inactive | outcome [15]: inactive

O=S(=O)(O)c1ccc2nc(-c3ccccc3)[nH]c2c1
Potency [1]: inactive | Potency [4]: inactive | Potency [16]: inactive

CCOC(=O)c1ccc(NC(=O)CN2CCCCC2)cc1
Potency [2]: inactive

N[C@@H](Cc1cc(I)c(O)c(I)c1)C(=O)O
Potency [2]: inactive

O=C(O)CNC(=O)CNC(=O)CNC(=O)CSC(=O)c1ccccc1
Potency [2]: inactive

COc1ccccc1N1CCN(CCN2C(=O)CC3(CCCC3)CC2=O)CC1
Potency [1]: 1.12 µM (active) | Potency [11]: inactive | outcome [12]: inactive | outcome [13]: inactive | outcome [14]: inactive | outcome [15]: inactive

CC(C)=CCC/C(C)=C/CC/C(C)=C/CCC(=O)OC/C=C(\C)CCC=C(C)C
Potency [2]: inactive

CN(C)c1cc2c(Nc3ccc4c(cnn4Cc4ccccc4)c3)ncnc2cn1
Potency [1]: inactive | outcome [12]: inactive | outcome [13]: inactive | outcome [14]: inactive | outcome [15]: inactive

O=C(O)c1ccccc1S
Potency [2]: inactive

CC(C)(C)C(=O)OCOC(=O)C1N2C(=O)CC2S(=O)(=O)C1(C)C (stereo not drawn)
Potency [2]: inactive

C[N+]1(CC2COC(c3ccccc3)(c3ccccc3)O2)CCCCC1 (stereo not drawn)
Potency [2]: inactive

O=C(O)Cc1ccc(OCCNC[C@H](O)c2ccccc2)cc1
Potency [2]: inactive
